# Screens: PubChem, National Center for Advancing Translational Sciences (NCATS)
# GRP78 ERSR act = qHTS for Inducers of the Endoplasmic Reticulum Stress Response (ERSR) in Human Glioma: qHTS; U87-MG GRP78 promoter luciferase reporter, 16 h; Potency, µM, actives largely listed as activators; 420,000 compounds, 0.02% hits; further: series mostly up to about 76 µM; nearly all actives have a fitted effect of over 35% in size
#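 Stably transfected U87-MG human glioma cells carrying a GRP78-based luminescent sensor were seeded at 1000 cells/well, pin-dosed with compounds and incubated 16 h. Luciferase reagent was then added, and end-point luminescence was read after 10 min at room temperature.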
# Nrf2 activator = qHTS of Nrf2 Activators; AREc32 ARE-luciferase reporter (MCF7-derived line), luminescence, 24 h; Potency, µM (highest dose often 46.1 µM), hits mostly activators; 410,000 compounds, 0.31% hits; further: nearly all actives have a fitted effect of over 65% in size
#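 Quantitative high-throughput format: AREc32 reporter cells, 1000 per well, received compound by pin transfer and were incubated 24 hr at 37 deg C, 5% CO2, before Steady-Glo luminescence detection.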
# DRD3 agonist = qHTS of D3 Dopamine Receptor Agonist: qHTS; D(3) dopamine receptor (Homo sapiens), P35462; D3R DiscoveRx beta-arrestin cells, luminescence, 90 min; max activation, %; 410,000 compounds, 0.58% hits; AID 652048, 2013; in the data active means max activation above about 30%
# Target sequence (P35462 whole entry, looked up): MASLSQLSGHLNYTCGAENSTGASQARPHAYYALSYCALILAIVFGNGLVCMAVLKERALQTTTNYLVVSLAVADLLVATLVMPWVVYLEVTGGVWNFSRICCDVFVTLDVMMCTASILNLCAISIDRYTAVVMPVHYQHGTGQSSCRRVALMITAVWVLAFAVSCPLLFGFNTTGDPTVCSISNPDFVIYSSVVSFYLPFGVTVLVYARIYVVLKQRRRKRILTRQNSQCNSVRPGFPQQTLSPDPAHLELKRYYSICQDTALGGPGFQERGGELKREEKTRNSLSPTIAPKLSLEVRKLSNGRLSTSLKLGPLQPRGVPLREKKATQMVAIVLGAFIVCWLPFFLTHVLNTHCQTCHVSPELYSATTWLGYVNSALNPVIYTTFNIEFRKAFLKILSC
#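 Cells at 1500/well, incubated overnight, then treated with pinned compounds (dopamine as control) for 90 min at 37 degrees C. DiscoveRx reagent added for 30 - 60 minutes at room temperature; luminescence read.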
# D3 antag = qHTS of D3 Dopamine Receptor Antagonist: qHTS; D3R cells, DiscoveRx beta-arrestin luminescence, antagonist mode; hits give low values; D(3) dopamine receptor (Homo sapiens), P35462; 360,000 compounds, 2.5% hits; AID 652054, 2013; max response, negative = inhibition, %; in the data active means max response below about -50%; inconclusive means no clear call, values can overlap the other calls
#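 Cells expressing the human receptor were seeded at 1500 cells/well, incubated overnight at 37 degrees C in 5% CO2, then exposed to library compounds with dopamine controls for 90 minutes at 37 degrees C before luminescent detection.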
# A number is an active result; i = inactive; ? = inconclusive; nt = not tested or not shown; ! = not confirmed by another sample; [ ] = another dose, or the depositor's remark. An excerpt weighted towards active compounds, which were near 3% of everything screened. Unless noted, the call rests on the fitted dose curve; in most records, active means well fitted curve in the direction sought with a large enough effect; inconclusive means small, poorly fitted or top-dose-only effect, or another doubt; inactive means no such curve, though single readings can be large; an effect the other way counts as inactive or inconclusive.
SMILES,GRP78 ERSR act,Nrf2 activator,DRD3 agonist,D3 antag
c1coc(CNc2ncnc3sc4c(c23)CCCCC4)c1,i,i,i,i
Nc1nc(NC(=O)c2ccccc2)nn1-c1ccccc1,i,i,i,i
CC1CCN(c2ncnc3c2nnn3C)CC1,i,i,i,nt
CC1CCCC(C)N1/N=C/c1cc(Br)cc(Br)c1O (configuration not stated),i,i[9.22 µM],i,-62
Cc1ccccc1C(=O)NC1CCN(Cc2ccccc2)CC1,i,i,i,i
CN(C)CC1CCCCC1OC(=O)c1ccc(Cl)cc1 (configuration not stated),i,i,i,i
Cc1ccc(C)c(NC(=O)CCC(=O)N/N=C/c2cc([N+](=O)[O-])ccc2O)c1,i,i,i,?
CCOC(=O)C1CCCN(C(=O)Cn2ncc3c4ccccc4n(Cc4ccccc4)c3c2=O)C1 (configuration not stated),i,i,i,nt
Cc1onc(-c2ccccc2)c1C(=O)N1CCN(C(=O)c2ccco2)CC1,i,i,i,-124.7
COc1ccc(OCC(=O)NNC(=O)c2ccccn2)cc1,i,i,i,-82
COCCN(C(=O)CCC(=O)Nc1nccs1)C(C(=O)NC(C)(C)C)c1ccc(C)cc1 (configuration not stated),i,i,38.2,i
CCCNC(=O)C(Cc1cccc(C#N)c1)NC(=O)c1ccc(C#N)cc1 (configuration not stated),i,i,90,i
CCC(C)(C)n1nnnc1C(c1ccc(C)cc1)N1CCN(Cc2ccc3c(c2)OCO3)CC1 (configuration not stated),i,i,i,-70
COc1ccccc1-n1cc(CN2CCC3(CCC(CNC(=O)c4ccccc4)O3)CC2)cn1 (configuration not stated),i,nt,nt,nt
Cc1ccc(Cn2c(CN3CCN(C(=O)c4ccco4)CC3)nc3c2c(=O)n(C)c(=O)n3C)cc1,i,i,37.0,i
COc1cc(C(=O)O/N=C2\C=CC(=O)C(C)=C2)cc(OC)c1OC,i,?,i,-57.4
CN(C)c1ccc(N=Nc2nccs2)cc1,i,i,i,-82.3
COc1ccc2[nH]c(C)cc2c1,i,nt,nt,nt
O=C1c2ccccc2S(=O)(=O)c2cc(C(=O)N3CCN(c4ccc(Cl)cn4)CC3)ccc21,i,i,44,i
COC(=O)c1ccc(CN2C(=O)NC3(CCC(C)CC3)C2=O)o1 (configuration not stated),i,i,i,-65
Cc1c(NC(=O)CN2C(=O)c3ccccc3S2(=O)=O)c(=O)n(-c2ccccc2)n1C,i,i,i,-55
CCOC(=O)c1c(C)nc2c(c1-c1cc(OC)ccc1OC)C(=O)c1ccccc1-2,i,i,i,i
Cc1ccc(CNC(=O)[C@H]2O[C@@H](n3ccc(N)nc3=O)[C@H](O)[C@@H]2O)o1,i,i,i,-126
Cc1ccc(NC(=O)NCC2CCN(Cc3cccc(Cl)c3)CC2)cc1Cl,i,i,i,-51
NC(=O)C1=CN(C2OC(COP(=O)(O)OP(=O)(O)OC[C@H]3O[C@@H](n4cnc5c(N)ncnc54)[C@H](OP(=O)(O)O)[C@@H]3O)C(O)C2O)C=CC1 (some centres not stated),i,nt,nt,nt
SMILES,GRP78 ERSR act,Nrf2 activator,DRD3 agonist,D3 antag
COc1ccc(NC(=O)c2oc3ccccc3c2NC(=O)COc2ccc(F)cc2)c(OC)c1,i,i,i,nt
Cc1ccc(NC(=S)NCCC(c2ccccc2)c2ccccc2)c(C)c1,i,i,i,-66.6
O=[N+]([O-])c1cccc(OCCCN2CCC(Cc3ccccc3)CC2)c1,i,i[9.22 µM],i,-101
Nc1cc([N+](=O)[O-])cc(N)c1N,i,nt,nt,nt
CSc1ccc(NC(=O)NCCN2CCc3ccccc3C2)cc1,i,i,i,-61.1
CN(C)S(=O)(=O)c1ccc(N=Cc2c(C(F)(F)F)[nH][nH]c2=O)cc1,i,i,i,i
COc1cc(/C=N/NC(=O)COc2cccc(F)c2)ccc1OS(=O)(=O)c1ccc(C)cc1,i,i,i,-53.3
Cc1ccc(OCCCCN2CCC(C)CC2)cc1,i,i,i,?
O=c1oc2ccccc2c(Nc2ccccc2O)c1[N+](=O)[O-],i,?,i,?
Cc1ccc2ccc(C(Nc3ccccn3)c3ccccc3)c(O)c2n1 (configuration not stated),i,i,i,-59.4
Cc1ncc2c(c1CNC(=O)c1ccc3c(c1)OCO3)CCN(C(=O)C1Cc3ccccc3O1)C2 (configuration not stated),i,nt,nt,nt
NC(=O)CC(NC(=O)Cc1cccc2ccccc12)c1ccc(NCc2ccc(F)cc2)c([N+](=O)[O-])c1 (configuration not stated),i,i,i,-60
O=C(NC1CCN(C(=O)NCc2ccccc2)CC1)c1cccc(F)c1,i,i,i,i
Cc1ccc(NC(=S)NCc2ccccc2)c(C)c1,i,i,i,i
CCCCCCCOC(=O)c1ccc(OC(=O)c2cccnc2)cc1,i,i,i,i
COC(=O)C1CCN(Cc2ccc(OCCCN3CCN(c4ccc([N+](=O)[O-])cc4)CC3)cc2)CC1,i,i,i,-51.7
CCOc1ccc2nc(N3CCCC3C(=O)N3CCC(c4nc5ccccc5o4)CC3)nc(C)c2c1 (configuration not stated),i,nt,nt,nt
CCCn1c(CNC(=O)c2cccs2)nc2ccccc21,i,i,i,i
Cc1cccc(-c2nnc(-c3ccccc3)o2)c1,i,11.2µM,i,i
COc1cc(=O)n2c(c1C(=O)NC(C)c1ccco1)CCN(C(=O)c1[nH]c(C)cc1C)CC2 (configuration not stated),i,nt,nt,nt
COc1ccccc1COCC(O)CNCC1(N2CCCCC2)CCCCC1 (configuration not stated),i,i,i,-60
CC1(C)Cc2cccc(C(=O)NC3CCN(Cc4ccccc4)CC3)c2O1,i,i,i,-76.7
CC(=O)c1ccc(F)c(-c2cc(C)cc3c2OC(CNC(=O)C2CCCCN2C)C3)c1 (configuration not stated),i,nt,nt,nt
CCOC(=O)c1ccc(NC(=O)c2sc3ccccc3c2Cl)cc1,i,i,i,nt
COc1ccc(C(=O)N2CCN(Cc3ccc4c(c3)OCO4)CC2)cc1OC,i,i,i,i
C[C@H](CO)N1C[C@H](C)[C@@H](CN(C)Cc2ccc(Oc3ccccc3)cc2)Oc2c(NC(=O)C3CC3)cccc2C1=O,i,i,35.0,i
NC(=O)CC(NC(=O)Cc1cccc2ccccc12)c1ccc(NCc2ccccn2)c([N+](=O)[O-])c1 (configuration not stated),i,i,i,i
O=S(=O)(c1ccc(F)cc1)N1CCN(CCOc2ccccc2)CC1,i,i,i,?
CCn1c(=O)c(C(=O)Nc2nc3ccccc3[nH]2)c(O)c2ccccc21,?,i,i,-62
OC1(c2ccccc2)CCN(Cc2ccccc2)CC1,i,i,i,-80
